# Source: PubChem
# ADAM10 inh: human ADAM10 inhibitors, primary screen, biochemical, QFRET, HTS | Disintegrin and metalloproteinase domain-containing protein 10 (Homo sapiens), O14672 | recombinant ADAM10, EDANS/DABCYL FRET peptide cleavage, 3 h | inhibition, % at 7 µM | actives 0.62% (n = 370,000) | AID 720582, 2013;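 active = inhibition above a per-campaign cutoff equal to the mean of compounds falling between control-based bounds plus 3 SD, cut at about 20% in these data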;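 also: 0% = DMSO wells while the 100% control is not disclosed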
# rCAG RNA binder: binders of r(CAG) RNA repeats, primary screen, biochemical, fluorescence; r(CAG) RNA repeat, TO-PRO-1 dye displacement fluorescence; inhibition, % at 3 µM; actives 1.3% (n = 370,000);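 active = inhibition above the plate cutoff, the mean of all test compounds on that plate plus 3 SD, cut at about 35% in these data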;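 also: 0% = DMSO alone and 100% = 100 µM mitoxantrone as full dye displacement; higher means more dye released from RNA so lower well fluorescence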
# proKLK7 act: proKLK7 zymogen activators, primary screen, biochemical, fluorescence intensity; Kallikrein-7 (Homo sapiens), P49862; purified proKLK7, EDANS-DABCYL substrate fluorescence; 100% is mature enzyme control, 0% vehicle; actives 0.9% (n = 370,000); AID 652039, 2013; activation, % at 7 µM;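 active = activation above the mean of all tested compounds plus 3 SD, computed per campaign excluding outliers beyond control limits, cut at about 13% in these data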
# NR3A LBD binder: binders of NR3A ligand-binding domain, primary screen, biophysical, differential scanning fluorimetry, uHTS. Glutamate receptor ionotropic, NMDA 3A (GRIN3A) ligand-binding domain. NR3A LBD differential scanning fluorimetry, Tm shift; 0% = protein alone, 100% = glycine-bound protein. Tm shift relative to glycine control, % at 25 µM. actives 2.5% (n = 340,000). AID 1259313, 2017;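 active = melting temperature shift of at least 10% of the positive control shift, at one fixed dose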
# ADAM17 inh: ADAM17 inhibitors, primary screen, biochemical, QFRET; recombinant ADAM17, EDANS/DABCYL FRET peptide cleavage; Disintegrin and metalloproteinase domain-containing protein 17 (Homo sapiens), P78536; actives 0.83% (n = 370,000); AID 720648, 2013; inhibition, % at 6.95 µM;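 active = inhibition above the mean of compounds lying between control limits plus 3 SD, set per campaign, cut at about 8.5% in these data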;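 also: 0% = DMSO-only wells as the low control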
# Target sequence (P78536 215-824 limits assumed): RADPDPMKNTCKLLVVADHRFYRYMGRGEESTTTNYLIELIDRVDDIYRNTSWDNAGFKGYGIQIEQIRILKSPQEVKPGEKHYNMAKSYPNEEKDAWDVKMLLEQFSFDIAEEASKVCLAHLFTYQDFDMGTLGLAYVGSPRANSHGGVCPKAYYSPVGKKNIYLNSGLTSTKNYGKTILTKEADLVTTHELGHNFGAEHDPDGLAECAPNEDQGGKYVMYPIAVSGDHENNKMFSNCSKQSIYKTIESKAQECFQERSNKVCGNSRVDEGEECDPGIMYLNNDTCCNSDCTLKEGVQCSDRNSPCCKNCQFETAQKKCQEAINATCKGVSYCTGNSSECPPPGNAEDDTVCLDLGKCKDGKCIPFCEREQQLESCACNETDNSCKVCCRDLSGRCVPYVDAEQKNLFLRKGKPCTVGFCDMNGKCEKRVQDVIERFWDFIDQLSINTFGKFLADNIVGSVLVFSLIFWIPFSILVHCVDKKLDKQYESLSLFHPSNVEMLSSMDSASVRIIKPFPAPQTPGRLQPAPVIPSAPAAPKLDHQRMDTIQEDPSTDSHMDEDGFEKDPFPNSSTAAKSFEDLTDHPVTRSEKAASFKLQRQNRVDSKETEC
# AHR act: AHR activators, primary screen, cell-based, luminescence, luciferase reporter, human; AHR-responsive luciferase reporter cells; activation, % at 5 µM; actives 2.5% (n = 320,000); AID 2796, 2010; in the data active = activation above about 47%;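 also: 0% = vehicle wells and 100% = reference agonist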
# proKLK7 act conf: proKLK7 zymogen activators, confirmation, biochemical, fluorescence intensity, triplicate | shares compounds with proKLK7 act | purified proKLK7, EDANS-DABCYL substrate fluorescence; scaled: vehicle 0, mature enzyme 100 | activation, % at 7 µM | actives 68% (n = 3,200) | AID 686949, 2013;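 active = activation, as change over the incubation, above the mean of all tested compounds plus 3 SD, cut at about 13% in these data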
# EDANS-DABCYL int: EDANS-DABCYL substrate optical interference, artefact control for kallikrein-7 zymogen activator project, biochemical, fluorescence intensity, high throughput | shares compounds with proKLK7 act | no enzyme, 4 h; solvent 0%, active enzyme control 100% | activation, % at 7 µM | actives 80% (n = 3,200);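 active = activation above the all-compound mean plus 3 SD, ignoring values outside control-based bounds, cut at about 4.8% in these data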;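 also: value is the 4 h activation minus the activation read at time zero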
# EDANS interf: optically interferes with EDANS-DABCYL fluorescence, kallikrein-7 activator counter-screen; EDANS-DABCYL peptide fluorescence interference, no enzyme; AID 720493; EC50, µM; shares compounds with proKLK7 act; actives 20% (n = 250);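 active = compounds that raise the fluorescence signal in this interference counterscreen, with EC50 at or below 10 µM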;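 also: intact quenched peptide substrate alone read at 355 nm excitation and 520 nm emission; signal is fluorescence gain from T0 to T4 after four hours at room temperature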
# An asterisk follows results filed as active; i = inactive; · = no result shown. The list is not random: actives were taken first. Their share in the collection is about 7%.
SMILES,ADAM10 inh,rCAG RNA binder,proKLK7 act,NR3A LBD binder,ADAM17 inh,AHR act,proKLK7 act conf,EDANS-DABCYL int,others
Cc1cc(C)cc(Oc2coc3cc(OC(=O)c4cccs4)ccc3c2=O)c1,-45.3,5.7,13.6*,1.5,-18.9,1.3,23.7*,16.5*,EDANS interf=>69.5
COc1ccc(C(=O)c2sc3nc(C)cc(-c4cccs4)c3c2N)cc1,-4.9,-0.5,-15.8,1.1,-1.5,·,·,·,
COCCCNC(=O)C1CCN(C(=O)c2oc3cc4sc(N(C)C)nc4cc3c2C)CC1,-227.9,-4.4,21.0*,0.5,-92.7,4.0,-5.0,-4.5,
CC(=O)Nc1ccc(NC(=O)CCc2nc3sc4c(c3c(=O)[nH]2)CCCC4)cc1,-11.3,7.7,0.3,-0.9,-2.8,9.8,·,·,
CCOC(=O)C1=NN(c2ccccc2)C2C(=O)N(c3ccccc3OC)C(=O)C12 (stereo not given),-20.4,-4.0,18.9*,1.1,-6.8,11.7,2.7,-0.3,
N#Cc1c(N)n(CCc2ccc(F)cc2)c2nc3ccccc3nc12,i,4.1,31.9*,-2.5,i,-6.2,-48.2,-67.5,
Cc1cc(-c2ccccc2)c2ccc(NC(=O)C(C)(C)C)nc2n1,-154.2,-6.5,33.0*,-4.0,-69.1,32.1,1.2,0.7,
CCc1c(C)c2ccc(OCC(=O)OC)cc2oc1=O,-477.1,-2.8,20.5*,-1.1,-147.6,-2.1,21.6*,21.4*,
CCCCc1cc(=O)oc2c(CN(C)C)c(O)ccc12,i,-1.9,54.6*,0.1,i,10.1,62.6*,66.4*,
COc1cccc(CNC(=O)CCNS(=O)(=O)c2ccc(C)cc2)c1,3.4,-1.8,-0.4,0.4,1.2,1.9,·,·,
O=C(N/N=C/c1ccc(-c2ccccc2Cl)o1)c1ccccc1,-53.1,4.7,0.3,-1.5,-19.8,14.1,·,·,
COC(=O)C1=C(C)N(Cc2ccccc2C(F)(F)F)C(=NCc2ccc(OC)cc2)NC1c1ccc(C(F)(F)F)cc1 (stereo not given),-5.9,0.6,-0.6,·,-2.2,·,·,·,
COc1cccc(N(C(C)=O)c2nc(C)cc(C)c2C#N)c1,-7.2,-2.1,-0.3,1.2,-5.0,8.9,·,·,
Cc1ccc(NC(=O)CCCNC(=O)c2ccc(Cl)cc2)nc1,-3.6,-4.8,-0.7,-0.5,-4.1,-3.2,·,·,
CCCCOc1ccc(C(=O)NC2CCCCN(Cc3ccc(C)cc3)C2=O)cc1 (stereo not given),12.0,3.8,0.0,·,2.8,·,·,·,
CCNc1nc(C)c(CN(C(C)=O)c2ccccc2)nc1C#N,i,-3.6,32.6*,2.2,i,19.8,28.4*,23.8*,EDANS interf=>69.5
CC1CC(=O)C2=C(C1)Nc1nc3ccccc3n1C2c1cccnc1 (stereo not given),i,-2.1,76.2*,0.1,i,5.5,64.2*,71.5*,
Cc1ccc(-c2csc3nc4ccc(C(=O)NCCO)cc4c(=O)n23)cc1,i,4.9,15.8*,-1.1,-152.6,3.9,-31.8,-35.5,
Cc1cc(NCCCN(C)C)n2c(nc3ccccc32)c1C#N,i,2.4,71.6*,-0.7,i,11.1,71.8*,68.9*,
CN(C(=O)CSc1nc2cc(C(=O)O)ccc2c(=O)n1Cc1ccccc1)C1CCS(=O)(=O)C1 (stereo not given),-9.6,10.3,-0.2,-2.1,-4.0,1.7,·,·,
CC(=O)OCCc1c2ccccc2c(CCCN(C)C)c2ccccc12,i,-2.2,15.6*,-1.2,-481.5,1.6,-7.8,-7.2,
COc1ccc(C2=NC(C)(C)Cc3cc(OC)c(OC)cc32)cc1,-16.7,-2.5,22.5*,1.4,-10.1,1.2,8.7,7.1*,
CN(C)c1cccc2c(S(=O)(=O)NC(=O)[C@H]3O[C@@H](n4cnc5c(N)ncnc54)[C@H](O)[C@@H]3O)cccc12,-70.9,8.5,24.9*,·,-14.8,·,34.7*,22.6*,EDANS interf=8.85*
CN1\C(=C/C=C/C=C/C=[N+](C)C)C(C)(C)c2ccccc21,-6.6,-337.0,5.2,-364.2,0.5,·,·,·,
O=C1CCC(=O)N1c1nc2n(n1)C(c1ccccc1)C=C(c1ccc(Br)cc1)N2 (stereo not given),-36.8,1.1,30.2*,0.5,-14.2,-0.4,64.1*,47.5*,
SMILES,ADAM10 inh,rCAG RNA binder,proKLK7 act,NR3A LBD binder,ADAM17 inh,AHR act,proKLK7 act conf,EDANS-DABCYL int,others
COc1ccc(/C=C/c2c(-c3ccc(OC)cc3)sc3ccc(N4CCOCC4)cc23)cc1,·,·,·,-0.4,·,24.8,·,·,
N#CC1=C(N)C(C#N)(C#N)C(c2ccncc2)C2CN(C(=O)OCc3ccccc3)CC=C12 (stereo not given),-293.8,8.2,17.3*,-1.2,-104.9,0.6,36.0*,35.2*,
COc1ccc(/C=N/NC(=O)c2cccc(S(=O)(=O)N3CCCC3)c2)cc1O,-0.2,2.0,-0.9,-15.1,-1.2,1.0,·,·,
CCN1Cc2nnn(Cc3ccccc3)c2-c2cc(F)ccc2S1(=O)=O,-2.6,1.4,0.4,·,-1.1,·,·,·,
O=C(NCCc1ccccc1)C1CCC(CNS(=O)(=O)c2cccs2)CC1 (stereo not given),-0.6,-3.0,-0.8,-0.9,1.4,2.8,·,·,
Cc1c(O)ccc2c(CC(=O)N[C@@H](Cc3ccccc3)C(=O)O)cc(=O)oc12,i,3.0,36.2*,-1.0,i,·,64.8*,61.3*,
O=[N+]([O-])c1ccc(Cl)c(S(=O)(=O)Nc2ccc3cn[nH]c3c2)c1,7.6,5.0,0.4,-6.3,-3.2,13.0,·,·,
Cc1c(CC(=O)NCC(=O)N[C@H](Cc2ccccc2)C(=O)O)c(=O)oc2cc(O)ccc12,i,1.8,72.2*,-0.5,i,-1.1,63.7*,72.9*,
O=c1oc2c(CN3CCOCC3)c(O)ccc2c2c1CCCC2,i,3.8,51.9*,0.1,i,37.3,68.9*,64.3*,
Nc1ccc(-c2nc3ccc(N)cc3[nH]2)cc1,i,2.9,86.7*,9.1,i,7.7,69.4*,75.3*,
CCOC(=O)C1=C2c3cc(OC)c(OC)cc3CC(C)(C)N2C(=O)C1=O,-149.5,-4.1,24.3*,-6.1,-43.7,8.4,5.3,5.9*,
CN1c2ccccc2-c2nc3ccccc3n2C1c1ccccn1 (stereo not given),i,0.8,34.0*,-2.2,i,45.1,7.0,3.1,
